“And” between values parts separate entries of the source, which are not always exact repeats. Equal entries are not always repeated. Inconclusive results are not listed. Some compounds were tested as several samples or in several runs, with calls that do not always agree. The source made the active and inactive calls. The calls were made as follows, unless noted: active = hit-call score of the fitted dose curve at least 0.9, where 1 is the maximum; inactive = score below 0.9.
Tests used:
[1] = ATG_PBREM_CIS: Attagene CIS-FACTORIAL HepG2 Assay for human Phenobarbital-responsive Enhancer Module (PBREM) (AID 2282955); conditions: HepG2 PBREM cis-reporter, Attagene multiplexed transcription; actives raise or lower the signal
Outline: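 Transfected liver-derived HepG2 cells exposed 24 h; PBREM reporter transcript quantified via RT-PCR and capillary electrophoresis, with activity in either direction referenced to DMSO.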

[2] = target: Paired box protein Pax-6 (Homo sapiens) (UniProt P26367); assay: ATG_Pax6_CIS: Attagene CIS-FACTORIAL HepG2 Assay for human Paired Box 6 (PAX6) (AID 2282956); conditions: HepG2 CIS-FACTORIAL PAX6 reporter transcription, RNA readout; actives raise or lower the signal
Outline: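 DMSO-referenced bidirectional fits of reporter mRNA fluorescence; HepG2 with transient cis-promoter MRTUs, 24 h post-dose, RT-PCR plus capillary electrophoresis detection.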

[3] = ATG_PXRE_CIS: Attagene CIS-FACTORIAL HepG2 Assay for human Pregnane X Receptor Element (PXRE) (AID 2282957); conditions: HepG2 Attagene CIS-FACTORIAL PXRE reporter, mRNA; actives raise or lower the signal
Outline: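 Endogenous transcription factor activity in HepG2 was gauged through induction of reporter mRNA driven by a cis-regulating promoter element, sampled 24 h post-treatment. Activity was fitted in both directions against DMSO negative control.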

[4] = ATG_PPRE_CIS: Attagene CIS-FACTORIAL HepG2 Assay for human Peroxisome Proliferator-activated Response Element (PPRE) (AID 2282958); conditions: HepG2 PPRE cis-element reporter, Attagene transcription factor profiling; actives raise or lower the signal
Outline: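 Measured endpoint: PPRE-controlled reporter mRNA, detected by RT-PCR and capillary electrophoresis fluorescence, from transiently transfected HepG2 cells 24 h after dosing. Curves fitted in both directions using DMSO baseline.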

[5] = ATG_RORE_CIS: Attagene CIS-FACTORIAL HepG2 Assay for human RAR-related Orphan Receptor Element (RORE) (AID 2282959); conditions: HepG2 Attagene cis-factorial RORE reporter, mRNA; actives raise or lower the signal
Outline: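 Transiently transfected HepG2 reporter cells were treated 24 h. Reporter transcripts were detected by RT-PCR and capillary electrophoresis, with bidirectional fitting against DMSO.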

[6] = ATG_Sox_CIS: Attagene CIS-FACTORIAL HepG2 Assay for human SRY-box transcription factor (SOX) (AID 2282960); conditions: HepG2 Attagene cis-factorial SOX reporter, mRNA; actives raise or lower the signal
Outline: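 Gain- or loss-of-signal endpoint, fitted bidirectionally with DMSO as negative control. Based on reporter mRNA from transfected HepG2 cells harvested 24 h post-treatment and quantified via RT-PCR and capillary electrophoresis.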

[7] = target: Transcription factor Sp1 (Homo sapiens) (UniProt P08047); assay: ATG_Sp1_CIS: Attagene CIS-FACTORIAL HepG2 Assay for human Specificity Protein 1 (Sp1) (AID 2282961); conditions: HepG2 Sp1 cis-reporter transcription, actives raise or lower the signal
Outline: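 Endpoint reflects endogenous Sp1 transcriptional activity, not an exogenous fusion protein: HepG2 cells with transfected cis-regulated reporters, 24 h dosing, RT-PCR/capillary electrophoresis mRNA read-out, DMSO-normalised bidirectional fit.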

[8] = ATG_SREBP_CIS: Attagene CIS-FACTORIAL HepG2 Assay for human Sterol Regulatory Element Binding (SREBP) (AID 2282962); conditions: HepG2 Attagene cis-factorial SREBP reporter, mRNA; actives raise or lower the signal
Outline: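 In this cis-format assay, HepG2 liver cells express reporters controlled by promoter elements responsive to native transcription factors. Exposure lasts 24 h; reporter mRNA fluorescence from capillary electrophoresis gives the signal, fitted bidirectionally against DMSO.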

[9] = target: Signal transducer and activator of transcription 3 (Homo sapiens) (UniProt P40763); assay: ATG_STAT3_CIS: Attagene CIS-FACTORIAL HepG2 Assay for human Signal Transducer and Activator of Transcription 3 (STAT3) (AID 2282963); conditions: HepG2, Attagene cis-factorial STAT3 reporter transcription; actives raise or lower the signal
Outline: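 Fluorescence intensity of 6-FAM-labelled reporter fragments, separated by capillary electrophoresis after RT-PCR, gave the signal. Cells were HepG2 transfected with cis-element reporter units and treated 24 h; fitting was bidirectional relative to DMSO.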

[10] = ATG_TA_CIS: Attagene CIS-FACTORIAL HepG2 Assay for human TA Basal Promoter (AID 2282964); conditions: HepG2 Attagene CIS-factorial TA basal promoter reporter; actives raise or lower the signal
Outline: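 Steps: transfect HepG2 with MRTUs; dose 24 h; isolate RNA, DNase-treat, reverse-transcribe; PCR and FAM-label reporter cDNA; digest with HpaI 2h at 37 C; run capillary electrophoresis. Activity fitted both directions against DMSO.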

[11] = ATG_TCF_b_cat_CIS: Attagene CIS-FACTORIAL HepG2 Assay for human T-Cell-Factor with beta-catenin (TCF/b-cat) (AID 2282965); conditions: HepG2 TCF/beta-catenin cis-reporter transcription, actives raise or lower the signal
Outline: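 Cells of the HepG2 line carry transiently transfected reporter units whose promoters respond to endogenous factors. Twenty-four hours post-dosing, reporter mRNA induction is measured by fluorescent RT-PCR and capillary electrophoresis, with DMSO as baseline.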

[12] = ATG_TAL_CIS: Attagene CIS-FACTORIAL HepG2 Assay for human TAL Basal Promoter (AID 2282966); conditions: HepG2 Attagene cis-factorial TAL promoter reporter; actives raise or lower the signal;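 also: background control endpoint measuring basal TAL promoter reporter mRNA not a specific factor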
Outline: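 Endogenous transcription-factor activity is sensed in HepG2 cells through transfected cis-promoter reporter constructs. After 24 h dosing, reporter transcripts are quantified by RT-PCR and capillary electrophoresis. Gain or loss of signal is fitted relative to DMSO.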

[13] = ATG_TGFb_CIS: Attagene CIS-FACTORIAL HepG2 Assay for human Transforming Growth Factor (TGF) (AID 2282967); conditions: HepG2 Attagene CIS TGFb reporter, mRNA transcription; actives raise or lower the signal
Outline: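 Cells were dosed for 24 hours, after which total RNA was reverse-transcribed and reporter sequences amplified, labeled and sized by capillary electrophoresis. Activity was fitted in both directions against DMSO.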

[14] = ATG_VDRE_CIS: Attagene CIS-FACTORIAL HepG2 Assay for human Vitamin D Receptor Element (VDRE) (AID 2282968); conditions: HepG2 VDRE cis-reporter transcription, actives raise or lower the signal
Outline: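 Compounds were applied for 24 h to HepG2 cells transfected with promoter-regulated reporter units. Total RNA was reverse-transcribed, and reporter amplicons were fluorescently labelled and sized by capillary electrophoresis.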

[15] = target: Nuclear receptor subfamily 1 group I member 3 (Homo sapiens) (UniProt Q14994); assay: ATG_CAR_TRANS: Attagene TRANS-FACTORIAL HepG2 Assay for human Constitutive Androstane Receptor (CAR) (AID 2282969; active = hit-call score of the fitted dose curve at least 0.9, where 1 is the maximum;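 also: activators raise reporter mRNA above DMSO so AC50 marks induction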); conditions: HepG2 Attagene TRANS-FACTORIAL CAR reporter
Outline: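 Transiently transfected HepG2, multiplex TRANS reporters (CAR-Gal4 chimera driving GAL4-UAS reporter). 24 h dosing. Readout: reporter transcript by RT-PCR + capillary electrophoresis, fluorescence intensity; positive direction vs DMSO.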

[16] = target: Estrogen receptor (Homo sapiens) (UniProt P03372); assay: ATG_ERa_TRANS: Attagene TRANS-FACTORIAL HepG2 Assay for human Estrogen Receptor alpha (ERa) (AID 2282970; active = hit-call score of the fitted dose curve at least 0.9, where 1 is the maximum); conditions: HepG2 Attagene TRANS ERa GAL4 reporter, mRNA
Outline: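 Transfected HepG2 cells carrying GAL4-UAS-driven reporter units were dosed for 24 hours. Total RNA was reverse-transcribed, reporter sequences PCR-amplified, FAM-labelled, HpaI-digested and resolved by capillary electrophoresis. Increases over DMSO control defined activity.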

[17] = target: X-box-binding protein 1 (Homo sapiens) (UniProt P17861); assay: ATG_Xbp1_CIS: Attagene CIS-FACTORIAL HepG2 Assay for human X-box Binding Protein 1 (XBP1) (AID 2282972); conditions: HepG2 XBP1 cis-element reporter, Attagene multiplex; actives raise or lower the signal
Outline: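 Changes in reporter transcript abundance, read by RT-PCR and capillary electrophoresis, reflect endogenous transcription factor activity. Transfected HepG2 cells received compound for 24 hours; DMSO defined baseline for bidirectional analysis.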

[18] = ATG_M_19_TRANS: Attagene TRANS-FACTORIAL HepG2 Assay for M19 Transcription Factor (Internal Marker) (AID 2282974; active = hit-call score of the fitted dose curve at least 0.9, where 1 is the maximum); conditions: HepG2 Attagene TRANS-FACTORIAL M19 internal marker reporter
Outline: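 Using RT-PCR and capillary electrophoresis, reporter mRNA from transiently transfected human HepG2 cells was quantified following 24 h exposure; activity was fitted in the positive direction against DMSO.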

[19] = ATG_Hpa5_TRANS: Attagene TRANS-FACTORIAL HepG2 Assay for human GAL4-Hpa5 Hepatocyte Transcription Factor Basal Promoter (AID 2282975; active = hit-call score of the fitted dose curve at least 0.9, where 1 is the maximum;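 also: hits are increases in reporter mRNA over DMSO baseline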); conditions: HepG2 Attagene GAL4-Hpa5 transcription reporter
Outline: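 Gain-of-signal versus DMSO is fitted for reporter mRNA quantified by RT-PCR and capillary electrophoresis after 24 h exposure. This endpoint is an internal background marker in transiently transfected HepG2 cells carrying GAL4-UAS reporter units.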

[20] = target: Steroid hormone receptor ERR1 (Homo sapiens) (UniProt P11474); assay: ATG_ERRa_TRANS: Attagene TRANS-FACTORIAL HepG2 Assay for human Estrogen-Related Receptor alpha (ERRa) (AID 2282971; active = hit-call score of the fitted dose curve at least 0.9, where 1 is the maximum); conditions: HepG2 Attagene TRANS reporter, ERRa transactivation
Outline: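 HepG2 cells were transiently transfected with multiple GAL4-UAS reporter units, then dosed with compound for 24 h. Total RNA was reverse-transcribed, reporter cDNA PCR-amplified and fluorescently labelled, and fragments resolved by capillary electrophoresis; induction was compared with DMSO.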

Measured: AC50

Chain of X-box-binding protein 1 (Homo sapiens) (P17861 whole entry, looked up): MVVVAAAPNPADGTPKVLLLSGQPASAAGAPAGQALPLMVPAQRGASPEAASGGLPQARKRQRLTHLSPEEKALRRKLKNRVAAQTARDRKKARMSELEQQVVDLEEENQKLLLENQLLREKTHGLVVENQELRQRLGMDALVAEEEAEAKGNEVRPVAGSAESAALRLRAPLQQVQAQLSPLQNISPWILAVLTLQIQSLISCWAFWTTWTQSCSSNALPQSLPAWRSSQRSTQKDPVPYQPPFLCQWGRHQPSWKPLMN
Chain of Signal transducer and activator of transcription 3 (Homo sapiens) (P40763 whole entry, looked up, the tested form may be a part): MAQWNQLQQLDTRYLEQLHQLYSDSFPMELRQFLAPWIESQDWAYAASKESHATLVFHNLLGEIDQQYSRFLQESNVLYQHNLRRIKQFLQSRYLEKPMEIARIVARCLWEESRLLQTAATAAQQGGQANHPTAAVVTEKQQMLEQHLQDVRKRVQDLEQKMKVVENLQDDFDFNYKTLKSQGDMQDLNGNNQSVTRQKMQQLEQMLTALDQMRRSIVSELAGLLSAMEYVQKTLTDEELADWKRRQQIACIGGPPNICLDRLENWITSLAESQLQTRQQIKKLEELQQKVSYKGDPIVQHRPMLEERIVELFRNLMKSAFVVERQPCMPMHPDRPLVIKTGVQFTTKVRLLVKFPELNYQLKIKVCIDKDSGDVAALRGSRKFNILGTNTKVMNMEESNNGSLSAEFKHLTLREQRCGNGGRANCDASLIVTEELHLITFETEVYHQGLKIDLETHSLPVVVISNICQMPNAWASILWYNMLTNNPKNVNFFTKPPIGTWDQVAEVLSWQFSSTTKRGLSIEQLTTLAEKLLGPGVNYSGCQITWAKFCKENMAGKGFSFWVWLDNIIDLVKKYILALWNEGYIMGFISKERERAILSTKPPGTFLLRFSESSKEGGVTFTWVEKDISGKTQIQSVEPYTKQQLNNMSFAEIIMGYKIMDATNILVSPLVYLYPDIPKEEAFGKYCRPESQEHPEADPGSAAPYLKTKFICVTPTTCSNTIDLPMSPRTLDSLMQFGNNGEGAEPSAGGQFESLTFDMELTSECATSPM
Chain of Paired box protein Pax-6 (Homo sapiens) (P26367 whole entry, looked up): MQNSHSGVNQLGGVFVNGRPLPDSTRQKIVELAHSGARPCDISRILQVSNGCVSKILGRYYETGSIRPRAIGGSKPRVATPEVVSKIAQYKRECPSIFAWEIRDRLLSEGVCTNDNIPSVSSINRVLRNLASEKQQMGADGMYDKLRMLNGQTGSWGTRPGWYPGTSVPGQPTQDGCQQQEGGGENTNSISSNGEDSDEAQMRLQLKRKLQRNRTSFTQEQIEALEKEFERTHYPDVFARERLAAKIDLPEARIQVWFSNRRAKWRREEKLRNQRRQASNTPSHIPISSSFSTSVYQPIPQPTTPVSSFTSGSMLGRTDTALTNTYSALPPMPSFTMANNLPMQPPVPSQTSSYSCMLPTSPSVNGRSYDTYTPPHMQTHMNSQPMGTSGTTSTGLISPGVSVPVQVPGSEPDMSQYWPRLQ
Chain of Nuclear receptor subfamily 1 group I member 3 (Homo sapiens) (Q14994 whole entry, looked up, the tested form may be a part): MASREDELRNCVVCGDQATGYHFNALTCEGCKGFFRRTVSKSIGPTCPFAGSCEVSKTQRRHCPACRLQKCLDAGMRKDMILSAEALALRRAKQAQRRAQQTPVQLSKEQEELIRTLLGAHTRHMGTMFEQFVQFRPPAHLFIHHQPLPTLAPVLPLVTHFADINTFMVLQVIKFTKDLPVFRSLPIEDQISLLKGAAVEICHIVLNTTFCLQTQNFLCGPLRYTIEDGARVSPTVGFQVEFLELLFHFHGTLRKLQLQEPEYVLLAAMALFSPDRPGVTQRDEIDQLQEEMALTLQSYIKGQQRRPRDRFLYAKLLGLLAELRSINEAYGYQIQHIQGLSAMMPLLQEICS
Chain of Transcription factor Sp1 (Homo sapiens) (P08047 whole entry, looked up, the tested form may be a part): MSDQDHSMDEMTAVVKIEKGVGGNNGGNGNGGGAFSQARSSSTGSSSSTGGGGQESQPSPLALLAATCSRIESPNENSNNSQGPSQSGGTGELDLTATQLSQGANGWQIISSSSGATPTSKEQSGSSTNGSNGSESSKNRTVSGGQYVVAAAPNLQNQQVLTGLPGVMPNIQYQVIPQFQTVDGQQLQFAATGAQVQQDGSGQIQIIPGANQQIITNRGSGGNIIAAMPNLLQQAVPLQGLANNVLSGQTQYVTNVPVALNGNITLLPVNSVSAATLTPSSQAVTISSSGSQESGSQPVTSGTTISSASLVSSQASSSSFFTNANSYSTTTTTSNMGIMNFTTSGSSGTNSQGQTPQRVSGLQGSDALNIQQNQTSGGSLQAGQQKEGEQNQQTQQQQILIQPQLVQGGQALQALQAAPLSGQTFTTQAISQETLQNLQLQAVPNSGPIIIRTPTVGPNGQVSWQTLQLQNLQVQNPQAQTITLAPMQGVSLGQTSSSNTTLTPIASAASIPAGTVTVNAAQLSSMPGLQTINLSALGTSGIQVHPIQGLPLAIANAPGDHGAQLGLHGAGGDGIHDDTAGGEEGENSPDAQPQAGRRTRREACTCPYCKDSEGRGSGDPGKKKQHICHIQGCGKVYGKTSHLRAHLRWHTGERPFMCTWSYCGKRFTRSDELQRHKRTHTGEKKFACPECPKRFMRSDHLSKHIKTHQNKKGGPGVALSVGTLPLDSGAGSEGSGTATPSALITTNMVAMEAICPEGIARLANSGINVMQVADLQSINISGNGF
Chain of Steroid hormone receptor ERR1 (Homo sapiens) (P11474 whole entry, looked up, the tested form may be a part): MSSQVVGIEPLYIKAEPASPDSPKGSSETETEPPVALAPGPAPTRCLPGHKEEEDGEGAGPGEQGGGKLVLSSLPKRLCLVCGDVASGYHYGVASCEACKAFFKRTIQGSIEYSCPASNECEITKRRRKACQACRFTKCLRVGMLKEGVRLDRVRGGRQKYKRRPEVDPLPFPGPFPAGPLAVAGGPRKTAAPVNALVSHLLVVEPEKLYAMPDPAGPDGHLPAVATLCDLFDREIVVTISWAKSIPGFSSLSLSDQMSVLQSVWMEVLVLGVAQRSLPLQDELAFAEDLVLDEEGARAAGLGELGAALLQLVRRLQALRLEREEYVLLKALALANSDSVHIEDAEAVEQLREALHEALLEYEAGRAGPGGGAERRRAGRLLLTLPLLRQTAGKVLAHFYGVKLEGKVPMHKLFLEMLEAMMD
Chain of Estrogen receptor (Homo sapiens) (P03372 whole entry, looked up, the tested form may be a part): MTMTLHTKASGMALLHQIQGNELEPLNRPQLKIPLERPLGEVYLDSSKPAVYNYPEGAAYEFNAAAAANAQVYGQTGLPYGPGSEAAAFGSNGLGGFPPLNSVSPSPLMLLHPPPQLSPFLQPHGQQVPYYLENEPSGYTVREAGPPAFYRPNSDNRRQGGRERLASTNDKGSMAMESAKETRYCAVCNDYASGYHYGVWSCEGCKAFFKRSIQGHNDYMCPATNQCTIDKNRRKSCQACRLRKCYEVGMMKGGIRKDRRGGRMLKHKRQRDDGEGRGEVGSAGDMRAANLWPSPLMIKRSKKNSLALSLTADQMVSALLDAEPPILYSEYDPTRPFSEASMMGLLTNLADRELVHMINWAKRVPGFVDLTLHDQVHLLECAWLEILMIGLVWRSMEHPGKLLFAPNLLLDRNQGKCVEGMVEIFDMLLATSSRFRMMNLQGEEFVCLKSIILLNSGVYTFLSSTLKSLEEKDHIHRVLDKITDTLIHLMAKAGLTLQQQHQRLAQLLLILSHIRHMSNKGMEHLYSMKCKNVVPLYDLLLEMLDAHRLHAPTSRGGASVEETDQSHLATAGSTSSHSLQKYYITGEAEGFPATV

CCCCOC(=O)C(C)Oc1ccc(Oc2ccc(C(F)(F)F)cn2)cc1 (configuration not stated)
active: [3] 56.4 µM | [4] 50 µM
not listed: [20]
inactive: all other assays above

CC(C)(c1ccc(O)cc1)c1ccc(O)cc1
inactive: [1] | [2] | [3] | [4] | [6] | [7] | [8] | [9] | [10] | [11] | [12] | [13] | [15] | [20] | [17] | [18]
active: [2] 105 µM [middle of 4 runs] | [4] 28.6 µM and 38.9 µM and 15 µM | [7] 60 µM | [9] 33.4 µM | [10] 140 µM [middle of 4 runs] | [12] 162 µM | [13] 43.6 µM

N[C@@H](Cc1cc(I)c(Oc2ccc(O)c(I)c2)c(I)c1)C(=O)O
inactive: [1] | [2] | [4] | [5] | [6] | [7] | [8] | [9] | [10] | [11] | [12] | [13] | [14] | [15] | [17] | [18]
active: [1] 24.4 µM | [4] 13 µM and 22.3 µM | [11] 41.6 µM and 24.3 µM

O=C(O)C1(C(=O)Nc2ccc(Cl)cc2Cl)CC1
active: [3] 69.7 µM | [4] 13.7 µM
not listed: [19] | [20]
inactive: all other assays above

O=C(c1ccccc1)C1CCCCC1
inactive: [1] | [2] | [4] | [5] | [6] | [7] | [8] | [9] | [10] | [11] | [12] | [13] | [14] | [15] | [20] | [17] | [18]
active: [1] 53.2 µM | [3] 26.9 µM [middle of 4 runs] | [4] 31.5 µM and 67.1 µM | [14] 42.8 µM | [16] 25.3 µM [middle of 4 runs]

c1ccc2[nH]c(-c3cscn3)nc2c1
active: [3] 10 µM
inactive: [1] | [2] | [3] | [4] | [5] | [6] | [7] | [8] | [9] | [10] | [11] | [12] | [13] | [14] | [16] | [17] | [18]

COc1nc(C)nc(NC(=O)NS(=O)(=O)c2ccccc2OCCCl)n1
active: [3] 34.2 µM and 5.58 µM
not listed: [16] | [19]
inactive: all other assays above

CCCN(CCC)c1c([N+](=O)[O-])cc(C(F)(F)F)c(N)c1[N+](=O)[O-]
active: [1] 29.7 µM | [3] 1.29 µM | [7] 28.9 µM | [14] 3.57 µM | [16] 5.67 µM
not listed: [18]
inactive: all other assays above

O=C(c1ccc(O)cc1O)c1ccc(O)cc1O
inactive: [1] | [2] | [3] | [4] | [5] | [6] | [7] | [8] | [9] | [10] | [11] | [12] | [13] | [14] | [15] | [17] | [18]
active: [4] 28.4 µM | [11] 53.5 µM | [16] 827 nM [middle of 4 runs]

CCSC(=O)N(CC(C)C)CC(C)C
not listed: [18] | [20]
inactive: all other assays above

CC(C)CCCCCCc1ccc(O)cc1
inactive: [1] | [2] | [4] | [5] | [6] | [7] | [8] | [9] | [10] | [11] | [12] | [13] | [14] | [15] | [17] | [18]
active: [1] 15.8 µM | [2] 17.9 µM and 20.8 µM and 19.9 µM | [3] 2.88 µM [middle of 4 runs] | [4] 11.1 µM | [6] 17.8 µM and 17.5 µM | [7] 19.4 µM and 16.2 µM | [8] 20.2 µM | [10] 20.3 µM | [11] 15.2 µM and 16.8 µM and 17.4 µM | [14] 2.96 µM and 11.1 µM and 10.3 µM | [16] 735 nM [middle of 4 runs] | [17] 16.6 µM and 19.4 µM and 18.5 µM

From PubChem BioAssay (EPA / NIEHS)
